SMARCA2 act: SMARCA2 (BRM) function activators, primary screen, cell-based, luminescence, high throughput. MG213 cells, MMTV-luciferase reporter, dexamethasone, overnight. activation, % at 9.1 µM. hit rate 1% among 370,000. AID 652017, 2013; in the data active = activation above about 7.8%
hgDAF-12 ag: H. glycines DAF-12 receptor agonists, primary screen, cell-based, luminescence, HEK293, GAL4 fusion, UAS-luciferase; Nuclear hormone receptor DAF-12 (Heterodera glycines), GAL4 fusion; activation, % at 6.8 µM; HEK293 GAL4-hgDAF12 UAS-luciferase reporter, agonist luminescence; normalized to butyrate control; hit rate 1.8% among 370,000;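 active = activation above a cutoff set at the mean of all screened compounds plus 3 SD, cut at about 10% in these data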
DAX1 inh-1: DAX1 (NR0B1) inhibitors on StAR promoter, primary screen, cell-based, luminescence, SF-1 (NR5A1), full-length DAX-1. inhibition, % at 6.8 µM. hit rate 1.1% among 370,000. HEK293T StAR-luciferase reporter, SF-1/DAX-1 repression relief;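 active = inhibition above the mean over all tested compounds plus 3 SD, cut at about 3.6% in these data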;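 also: higher inhibition means more luminescence from relief of DAX-1 repression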
hcDAF12 agonist: H. contortus DAF-12 nuclear receptor activators, primary screen, cell-based, luminescence, HEK293, lit1-tk-luc reporter; HEK293 hcDAF-12 lit1-tk-luc reporter; 0% DMSO, 100% Δ7-dafachronic acid; activation, % at 6.8 µM; hit rate 1.4% among 370,000; AID 652067, 2013;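 active = activation above the mean of all tested compounds plus 3 SD, cut at about 5.5% in these data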
ssDAF12 agonist: S. stercoralis DAF-12 nuclear receptor activators, primary screen, cell-based, luminescence, HEK293, GRIP1 co-expression, lit1-tk-luc. Nuclear hormone receptor DAF-12 (Strongyloides stercoralis). HEK293 ssDAF-12/GRIP1 lit1-tk-luc reporter; % of 3 µM dafachronic acid response. hit rate 1% among 370,000. activation, % at 6.8 µM. AID 652126, 2013;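 active = activation above the mean over all tested compounds plus 3 SD, cut at about 0.9% in these data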
DAX1 inh-2: DAX1 (NR0B1) inhibitors, primary screen, cell-based, HEK293, Gal4-DAX1, luciferase luminescence | HEK293 Gal4-DAX1 luciferase reporter | inhibition, % at 6.75 µM | hit rate 0.99% among 340,000;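 active = inhibition above the mean over all tested compounds plus 3 SD, cut at about 4.2% in these data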;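 also: inhibition shows as a rise in luminescence from relieved DAX1 repression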
Target sequence (P51843 207-470 limits assumed): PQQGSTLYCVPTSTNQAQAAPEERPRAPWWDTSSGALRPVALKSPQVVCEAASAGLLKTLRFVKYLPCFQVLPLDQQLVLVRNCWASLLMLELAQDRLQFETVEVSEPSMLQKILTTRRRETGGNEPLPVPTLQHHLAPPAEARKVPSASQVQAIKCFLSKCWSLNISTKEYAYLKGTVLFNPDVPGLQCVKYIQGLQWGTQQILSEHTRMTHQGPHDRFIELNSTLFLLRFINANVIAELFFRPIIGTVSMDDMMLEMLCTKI
Numbers stand for hits; 0 = inactive; - = no result shown. This is a sample that favours compounds with a hit; in the whole collection about 4.8% have one here.

SMILES | SMARCA2 act | hgDAF-12 ag | DAX1 inh-1 | hcDAF12 agonist | ssDAF12 agonist | DAX1 inh-2
Cc1ccc(C)c(NC(=O)C2CC(O)CN2C(=O)Oc2ccccc2)c1 (stereo not drawn) | 0 | 0 | 0 | 0 | 0 | 0
COCCNC(=O)C1(C(F)(F)F)CC(CCCO)CCCO1 (stereo not drawn) | 0 | 0 | 0 | 0 | 0 | 0
Cn1c(=O)c2sccc2n(Cc2ccccc2)c1=O | 0 | 0 | 0 | 0 | 0 | 0
COc1ccc(NC(=O)C(=O)NCCCO)cc1Cl | 0 | 0 | 0 | 0 | 0 | 4.5
CCn1cnc2cc(NC(=O)c3cccs3)ccc21 | 0 | 0 | 3.9 | 0 | 0 | 0
O=c1c2ccccc2cnn1Cc1ccc(Br)cc1F | 0 | 0 | 0 | 0 | 0 | 0
Cc1ccc(NC(=O)c2ccc3c(c2)OCCO3)cc1C | 0 | 0 | 0 | 0 | 0 | 0
COCc1cc(=O)[nH]c(-c2csc(C)n2)n1 | 0 | 0 | 0 | 0 | 0 | 0
O=C1CC(c2ccc3c(c2)OCO3)Sc2nc3ccccc3n21 (stereo not drawn) | 0 | 0 | 0 | 0 | 0 | 0
COc1cccc(-c2noc(-c3ccoc3C)n2)c1 | 0 | 12 | 0 | 0 | 0 | 0
CCc1ccc(-c2csc3ncn(CC)c(=O)c23)cc1 | 0 | 0 | 0 | 0 | 18 | 0
O=C(Nc1ccc(CN2CCOCC2)cc1)c1ccco1 | 0 | 0 | 0 | 5.6 | 0 | 0
CCOC(=O)C1=NOC2(C1)C(=O)Nc1c(Cl)cccc12 (stereo not drawn) | 0 | 0 | 0 | 5.7 | 0 | -
Cc1cccc(NC(=S)NNC(=O)c2ccco2)c1 | 0 | 0 | 0 | 0 | 0 | 0
CCOc1ccc(C(=O)Nc2c(C(=O)N3CCC(N4CCCCC4)CC3)oc3ccccc23)cc1 | 0 | 0 | 4.0 | 0 | 0 | 0
CC1=CC(c2ccc(Cl)cc2)n2ncnc2N1 (stereo not drawn) | 0 | 0 | 0 | 0 | 0 | 0
Cc1nnc(SCc2cnc(-c3ccc(C(C)C)cc3)s2)n1C | 0 | 12 | 0 | 6.0 | 1.5 | 0
CC(=O)Nc1ccc(S(=O)(=O)NCc2cccnc2)cc1 | 0 | 0 | 0 | 6.0 | 0 | 0
CC1OC(=O)c2cc3ccccc3nc21 (stereo not drawn) | 0 | 0 | 0 | 0 | 0 | 0
COC(=O)c1ccccc1NC(=O)c1ccnn1C | 0 | 0 | 0 | 0 | 11.3 | 0
CCC(=O)Nc1ccc(NC(=O)CCc2ccccc2)cn1 | 0 | 0 | 0 | 0 | 0 | 0
Cc1ccc(S(=O)(=O)CCC(=O)N(CCCN2CCOCC2)c2nc3ccccc3s2)cc1 | 0 | 0 | 0 | 0 | 0 | 0
CN(CC(=O)Nc1cccc(F)c1)C(=O)CNS(=O)(=O)c1ccc(N(C)C)c([N+](=O)[O-])c1 | 0 | 0 | 0 | 0 | 0 | 4.4
COc1ccc(NC(=O)C2Cc3c(-c4cccc(C(C)=O)c4)ccnc3O2)cn1 (stereo not drawn) | 0 | 0 | 0 | 0 | 0 | -
COc1ccc(CNC(=O)Cc2ccc(NC(=O)C3=C(C)OCCS3)cc2)cc1 | 0 | 11 | 0 | 0 | 0 | 0
C/C(=N\OCC(=O)OCC(=O)NCc1ccccc1)c1ccc2c(c1)OCO2 | 0 | 0 | 3.9 | 0 | 0 | 0
O=S(=O)(Nc1ccccc1F)c1cccc(NC(=S)NCCN2CCOCC2)c1 | 0 | 0 | 0 | 0 | 0 | 0
O=c1oc2ccccc2cc1NCc1ccccc1O | 0 | 0 | 0 | 0 | 0 | 4.2
